Where “and” joins values, the source holds several entries; their conditions need not be identical. Equal entries are not always repeated. The campaign covered roughly 420,000 compounds. About 50,000 (12%) were called active. A call without a number means that no potency is given here. About 26% were inconclusive and are not listed. The sample holds actives, similar compounds and a random draw of the others, so the mix is not that of the screen. Calls come from the whole dose curve; as a rule, active = well fitted inhibition curve with a large enough effect; inconclusive = small, poorly fitted or top-dose-only effect; inactive = flat fitted curve, though single readings scatter. Some structures have more than one record in an assay (separate samples or runs), and their calls can disagree.
Potency is the fitted concentration of half-maximal effect.

The nature of this assay: qHTS for Inhibitors of human tyrosyl-DNA phosphodiesterase 1 (TDP1): qHTS in cells in presence of CPT. Note: nearly all actives have a fitted effect of over 55% in size. The following applies: chicken DT40 Tdp1-/-;hTDP1 cells + 20 nM CPT, ATP luminescence, 48 h; series mostly up to 46.2 µM. The procedure, abridged: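 Chicken DT40 Tdp1-/- cells stably complemented with human TDP1 were seeded at 400 cells/well in medium containing 20 nM camptothecin, exposed to pin-transferred compounds, and grown at 37 °C for at least 48 hr. Viability was read as ATP luminescence.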
Background: Quantitative high-throughput screening tests each substance at several concentrations.
For the compound `Cc1cc(/C=C2\SC(=O)N(C)C2=O)c(C)n1-c1cccc(C(=O)O)c1`, the Potency entry is “inactive”.

Take `Cc1c(CCOC(=O)CC23CC4CC(CC(C)(C4)C2)C3)sc[n+]1Cc1ccc([N+](=O)[O-])cc1`: the Potency was 18.4 µM (active).

As for `O=C(NC1CCCCC1)c1ccc(CNc2c(N3CCOCC3)c(=O)c2=O)cc1`, the Potency entry was “inactive”.

As to `Cc1cccc[n+]1CC(=O)c1ccccc1`, the Potency result is “inactive”.

Consider `CNC(=O)c1cccc2nc3ccccc3nc12`, for which the Potency entry is “inactive”.

Regarding `CCCCN(CC)C(=O)c1ccc2c(c1)OCO2`, the Potency entry was “inactive”.

As to `Cc1ccc(NC(=O)c2cc(-c3ccccc3O)n[nH]2)cc1C`, the Potency result is “inactive”.

In the case of `CC(=O)Nc1ccc(NC(=O)CCN2C(=O)C3CC=CCC3C2=O)cc1` (stereo not given), the Potency result was “inactive”.

For `CC(C)CN(C(=O)c1cccc(S(=O)(=O)N2CCCCC2)c1)C1CCS(=O)(=O)C1` (stereo not given), the Potency entry is “inactive”.

For `CC(=O)N1CCN(Cc2cc(=O)oc3cc(C)ccc23)CC1`, the Potency entry is “inactive”.

`C[C@H]1CN([C@@H](C)CO)C(=O)CCCn2cc(nn2)CO[C@@H]1CN(C)S(=O)(=O)c1ccccc1C#N`: the Potency result was “inactive”.

Regarding `C=CC(=O)c1ccc2ccccc2c1`, the Potency was 2.91 µM (active).

For `COc1cc(OC)nc(NC(=O)CCl)n1`, the Potency is 14.6 µM (active).

In the case of `Cc1cc(Nc2cccc(C(F)(F)F)c2)nc2ccc(NC(=O)c3ccc(=O)[nH]c3)cc12`, the Potency is 16.4 µM (active).

Take `O=C(Nc1nonc1-c1ccc(Cl)cc1)c1ccco1`: the Potency result is “inactive”.

With `O=C(CC1C(=O)NCCN1CC(c1ccccc1)c1ccccc1)NCCc1cn[nH]c1` (stereo not given), the Potency result was “inactive”.

On to `N#Cc1c(-c2ccccc2)nc(SCc2cccc(C(F)(F)F)c2)[nH]c1=O`, for which the Potency result was “inactive”.

`C[n+]1cc(-c2ccccc2)oc1-c1ccccc1`: the Potency entry was “inactive”.

With `O=c1cc(CSc2ncn[nH]2)[nH]c2ccc(F)cc12`, the Potency entry was “inactive”.

On to `O=C(Nc1cc2c3c(c1)C1CCCC1CN3CC1CCCC21)c1ccc([N+](=O)[O-])cc1` (stereo not given), for which the Potency entry is “inactive”.

With `CCOC(=O)[C@H]1[C@H]2COc3ccc(OC)cc3[C@@H]2N2C(=O)c3ccc(F)cc3NC(=O)[C@@]12C`, the Potency result was “inactive”.

In the case of `COc1ccc2nc(C)cc(Nc3cccc(C(=O)O)c3)c2c1`, the Potency entry was “inactive”.

Take `CCN1C(=O)[C@H]2[C@@H](c3ccc(C)cc3)N3C(=O)N(c4cccc(Br)c4)C(=O)[C@@]3(CC)[C@H]2C1=O`: the Potency entry is “inactive”.

In the case of `CCc1nnc(NC(=O)CSCc2cc(=O)n3cc(C)sc3n2)s1`, the Potency entry was “inactive”.

For the compound `Cc1ccc2c(c1)c1c(c(=O)n(-c3ccccc3)c(=O)n1CC(=O)c1ccc(Cl)cc1)n2C`, the Potency result is “inactive”.

Regarding `C/C=C(\C)C(=O)OC1C(OC(=O)C2(C)OC2C)c2cc3ccc(=O)oc3cc2OC1(C)C` (stereo not given), the activity change, negative = growth inhibition is 14.7% [at 9.04 µM] (inactive).

Consider `Cc1cc(C)c(S(=O)(=O)NN=C2c3ccccc3[C@H]3Cc4csc[n+]4[C@@H]23)c(C)c1`, for which the Potency was 29.1 µM (active).

In the case of `O=C(Cc1ccccc1)Nc1cccc(NC(=O)c2ccccc2)c1`, the Potency entry was “inactive”.

`COc1ccc(NC(=O)C(Br)C(C)C)cc1` (stereo not given): the Potency entry is “inactive”.

With `CCC(=O)NCCc1nc2ccccc2n1CC`, the Potency result is “inactive”.

As to `Cc1ccc2nc(-c3cccc(Br)c3)cc(C(=O)Nn3cnnc3)c2c1`, the Potency entry was “inactive”.

Turning to `Cc1ccc(C(=O)N/C(=C/c2ccco2)C(=O)NCCc2c[nH]c3ccccc23)cc1C`, the Potency result was “inactive”.

As for `Cc1nn(CCOc2ccc(Br)cc2)c(C)c1[N+](=O)[O-]`, the Potency entry was “inactive”.

On to `CCOC(=O)c1cnc2nc(SCc3ccccc3Cl)[nH]n2c1=O`, for which the Potency result is “inactive”.

As for `CC(=O)Nc1cccc(C(=O)OCC(=O)Nc2nnc(-c3ccccc3)o2)c1`, the Potency result is “inactive”.

Turning to `CCN(CC)C(=O)Cn1cc(S(=O)(=O)CC(=O)NCc2ccc3c(c2)OCO3)c2ccccc21`, the Potency entry is “inactive”.

Regarding `COc1cc2c(cc1OC)CN(C(C)C(=O)Nc1cccc(S(=O)(=O)N3CCOCC3)c1)CC2` (stereo not given), the Potency result was “inactive”.

Regarding `COc1ccc(/C=C/C(=O)NC(=S)NN2CCCCC2c2cccnc2)cc1` (stereo not given), the Potency result is “inactive”.

On to `Cc1cc(C)c2c(-n3cccc3)c(NC(=O)OCc3ccccc3)sc2n1`, for which the Potency entry was “inactive”.

For the compound `COC(=O)CCc1sc(Nc2ccc(Br)cc2)nc1-c1ccc(OC)cc1`, the Potency was 23.1 µM (active).

Regarding `Cc1cc(=O)oc2c1ccc1ccccc12`, the Potency result was “inactive”.

Turning to `COC(=O)[C@H](C)NC(=O)Nc1ccc(OC(F)(F)F)cc1`, the Potency entry was “inactive”.

With `CC1(C(=O)NCc2ccc(F)c(F)c2)Cc2c(-c3ccc4c(c3)OCO4)ccnc2O1` (stereo not given), the Potency is 4.11 µM (active).

Take `Cc1oc2ccc(O)c(CN3CCCCC3)c2c1C(=O)Nc1cccc(C(F)(F)F)c1`: the Potency was 11.6 µM (active).

As to `CCOc1ccc(CNC(=O)c2cccc(Nc3nc4ccccc4n4nnnc34)c2)cc1OC`, the Potency result was “inactive”.

Regarding `CC(=O)Nc1cccc(OCC(=O)/C=C2\N(C)c3ccccc3C2(C)C)c1`, the Potency is 6.51 µM (active).

Turning to `Cc1cc(SCc2c(F)cccc2Cl)nc(=O)[nH]1`, the Potency result is “inactive”.

With `C[N+](C)(C)CCNC(=O)c1c[nH]c2ccccc12`, the Potency entry is “inactive”.

Regarding `COc1cc(C(=O)OCCCN2CCOCC2)cc(OC)c1OC`, the Potency result is “inactive”.

As for `Cc1ccc(C)c(N2CCN(S(=O)(=O)c3ccc4c(c3)C(C(C)C)C(=O)N4)CC2)c1` (stereo not given), the Potency was 20.6 µM (active).

With `O=C(NCC(=O)N1CCCC(C(F)(F)F)C1)c1ccccc1F` (stereo not given), the Potency entry was “inactive”.

As to `COc1cccc(NC(=O)CN(C)C(=O)c2cc(Cl)nc3ccccc23)c1`, the Potency result is “inactive”.

With `COCCn1c(=O)c(-c2ccccc2)nc2cnc(N3CCOCC3)nc21`, the Potency entry is “inactive”.

In the case of `CCC1CCCCN1C(=O)CSc1nc2c(c(=O)n(C)c(=O)n2C)n1C` (stereo not given), the Potency entry is “inactive”.

As for `COc1cccc(CNC(=O)C(NS(=O)(=O)c2ccc3nc(C)sc3c2)C(C)C)c1` (stereo not given), the Potency result was “inactive”.

Turning to `CCOc1ccc(C(=O)Nc2ccncc2)cc1`, the Potency is 10.3 µM (active).

With `Cc1c(NC(=O)C(C)OC(=O)c2ccccc2O)c(=O)n(-c2ccccc2)n1C` (stereo not given), the Potency entry is “inactive”.

Regarding `NC(=O)COC(=O)c1cc(S(=O)(=O)N2CCN(c3ccccc3)CC2)ccc1Cl`, the Potency entry was “inactive”.

`Cc1ccc(C(=O)NCCNS(=O)(=O)c2ccccc2)cc1`: the Potency result was “inactive”.

As for `Cc1nnc2n1N=C(c1ccccc1)CS2`, the Potency result was “inactive”.

Take `COc1ccc(-c2csc(N3CCN(Cc4ccc5c(c4)OCO5)CC3)n2)cc1`: the Potency result is “inactive”.

Regarding `Cc1cccc(N=Nc2c(C)[nH]n(-c3ccccc3)c2=O)c1`, the Potency result is “inactive”.

With `Cc1ccc(Cl)cc1NC(=S)N(CCN(C)C)Cc1cccs1`, the Potency entry was “inactive”.

Take `COC(=O)c1c(NC(=O)COc2ccc(Cl)cc2Cl)sc2c1CC(C)(C)NC2(C)C`: the Potency was 7.31 µM (active).

For the compound `COc1cccc(CNC(=O)c2nnn(CC(=O)Nc3cc(C)ccc3C)c2N)c1`, the Potency entry was “inactive”.

Consider `CC(C)CC(=O)Nc1nnc(S(=O)(=O)N(C)c2ccc(Cl)cc2)s1`, for which the Potency entry was “inactive and 146 nM (active)”.

As to `CC(NC(=O)CN(C)S(=O)(=O)c1ccc(F)cc1)C1CC2CCC1C2` (stereo not given), the Potency entry is “inactive”.

Turning to `O=C(O)c1cc(S(=O)(=O)Nc2ccc3cn[nH]c3c2)ccc1Br`, the Potency result is “inactive”.

On to `Cc1ccc(CC2CC(=O)N(c3nc(C)cc(C)n3)C2=O)cc1` (stereo not given), for which the Potency entry is “inactive”.

Consider `COc1ccc(OCC(=O)NNC(=O)C2CCC2)cc1`, for which the Potency result was “inactive”.

For the compound `Cc1ccc(-n2ncc3c(N4CCC(C(N)=O)CC4)ncnc32)cc1`, the Potency entry is “inactive”.

With `N#CC1(NC(=O)COC(=O)Cc2n[nH]c(=O)c3ccccc23)CCCCC1`, the Potency entry was “inactive”.

In the case of `COC(=O)c1cn(-c2ccccc2)nc1-c1cccnc1`, the Potency entry is “inactive”.

Consider `O=C(Cc1ccc(Br)cc1)NCCc1ccccc1`, for which the Potency result was “inactive”.

Regarding `C=CCN1CN(S(=O)(=O)c2ccc(OC)cc2)c2nc3ccccc3nc21`, the Potency result was “inactive”.

For the compound `O=C1CCCC(O)=C1N=Nc1ccc2ncsc2c1`, the Potency result was “inactive”.

Turning to `Cc1ccc(C(=O)Nc2ccccc2F)cc1S(=O)(=O)N1CCOCC1`, the Potency entry was “inactive”.

For the compound `COc1ccc(C(=O)CC(=O)c2ccc(C)cc2)c(O)c1`, the Potency was 4.61 µM (active).

For `CCOC(=O)Cc1cccc(-c2cc(CCCCCCc3ccc(O[C@H]4O[C@H](COC(C)=O)[C@@H](OC(C)=O)[C@H](OC(C)=O)[C@@H]4OC(C)=O)c(-c4cccc(CC(=O)OCC)c4)c3)ccc2O[C@H]2O[C@H](COC(C)=O)[C@@H](OC(C)=O)[C@H](OC(C)=O)[C@@H]2OC(C)=O)c1`, the Potency result is “inactive”.

Take `O=S(=O)(Nc1ccc(Cl)cn1)c1cnc(Cl)c(Br)c1`: the Potency entry is “inactive”.

Consider `CCCCOc1ccc(N(CC(=O)NC(C)C)C(=O)CCC(=O)Nc2ccccn2)cc1`, for which the Potency result is “inactive”.

For `Nn1c(SCc2ccccc2)nnc1C1CCCCC1`, the Potency result was “inactive”.

For the compound `CCCCN(C(=O)c1cccc(N2C(=O)c3ccccc3C2=O)c1)c1c(N)n(CCCC)c(=O)[nH]c1=O`, the Potency result was “inactive”.

As for `COc1ccccc1-c1ccnc(-n2ncc(C(=O)NCCc3ccncc3)c2C)n1`, the activity change, negative = growth inhibition was 39.7% [at 9.04 µM] (inactive).

For `CC(Oc1ccccc1)C(=O)NN1Cc2ccccc2C1=N` (stereo not given), the Potency entry was “inactive”.

Regarding `O=C(Nc1nnc(S(=O)(=O)N2CCCc3ccccc32)s1)c1cccc(F)c1`, the Potency is 16.4 µM (active).

As to `CC(C)Sc1nnc([C@H](Cc2ccccc2)NC(=O)OC(C)(C)C)o1`, the Potency result was “inactive”.

For `N#CCSc1nc2ccc(N3CCOCC3)cc2c(=O)n1CCc1ccccc1`, the Potency is 23.1 µM (active).

Consider `Cc1ccc(-c2ccnc(-n3ncc(C(=O)N(C)Cc4cccc5ncccc45)c3C3CC3)n2)o1`, for which the activity change, negative = growth inhibition is 10% [at 9.04 µM] (inactive).

In the case of `O=C(Nn1cc(C(=O)N2CCN(c3ccccc3F)CC2)c2ccccc2c1=O)c1cnccn1`, the Potency was 14.6 µM (active).

Consider `COc1cccc(NC(=O)N(Cc2cn(C)c3ccccc23)C2CCCCCC2)c1`, for which the Potency was 5.8 µM (active).

As for `CC1CN(C2CCCCC2)c2nc3c(c(=O)n(C)c(=O)n3C)n2C1` (stereo not given), the Potency result is “inactive”.

For the compound `CCc1ccc(C(=O)C(C)OC(=O)CN2C(=O)NC3(CCCC3)C2=O)cc1` (stereo not given), the Potency entry was “inactive”.

As for `Cc1ccc(-c2cc(C(=O)N/N=C/C=C/c3ccco3)c3ccccc3n2)cc1C`, the Potency was 8.2 µM (active).

In the case of `O=C(OCC(=O)N1CCN(C(=O)c2ccco2)CC1)c1c(Cl)cccc1Cl`, the Potency entry is “inactive”.

In the case of `O=C(CN1CCN(c2cccc(Cl)c2)CC1)Nc1ccc(S(=O)(=O)N2CCOCC2)cc1`, the Potency is 20.6 µM (active).

For `Cc1ccc(C)c(OCCC(=O)OCC(=O)N2CCN(c3ccccc3)CC2)c1`, the Potency result is “inactive”.

Turning to `Cc1ccc(S(=O)(=O)NCCC(=O)NNC(=O)C2COc3ccccc3O2)cc1` (stereo not given), the Potency entry is “inactive”.

In the case of `C[C@H]1CCC(=O)N([C@H](CSc2ccccc2)Cc2ccccc2)CC1`, the Potency entry was “inactive”.

On to `CCN1CN(Cc2ccccc2)CNC1=S`, for which the Potency entry is “inactive”.

The record behind these values is PubChem BioAssay AID686979 (National Center for Advancing Translational Sciences (NCATS), 2013).
